Records with an inconclusive call do not appear. Active and inactive are the calls of the source. Unless noted, the call rests on the fitted dose curve; in most records, active means well fitted curve in the direction sought with a large enough effect in the repeat runs; inconclusive means weak or mixed curves; inactive means no such curve, though single readings can be large; an effect the other way counts as inactive or inconclusive.
Experiments:
[1] = qHTS assay to identify small molecule agonists of the estrogen receptor beta (ER-beta) signaling pathway - cell viability counter screen (AID 1259380); further: nearly all actives have a fitted effect of over 30% in size; further: potency means the concentration at half of the fitted maximal effect; on activity change, negative = cytotoxicity: on the % scale 0 is the no-effect control and ±100 the full control effect
How it was run: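 ER-beta-UAS-bla HEK293T cells in medium with 2% charcoal-stripped FBS, pre-incubated 6 hr, then treated 16 hr at 37C. Cytotoxicity read in the same wells by CellTiter-Glo luminescence after 30 min at room temperature.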

[2] = biological target: Androgen receptor (Homo sapiens) (UniProt P10275); assay: qHTS assay to identify small molecule agonists of the androgen receptor (AR) signaling pathway in the presence of an antagonist (AID 1259381; calls by dose curve; further: on the % scale 0 is the no-effect control and ±100 the full control effect; nearly all actives have a fitted effect of over 15% in size)
Androgen receptor (Homo sapiens), sequence (P10275 whole entry, looked up): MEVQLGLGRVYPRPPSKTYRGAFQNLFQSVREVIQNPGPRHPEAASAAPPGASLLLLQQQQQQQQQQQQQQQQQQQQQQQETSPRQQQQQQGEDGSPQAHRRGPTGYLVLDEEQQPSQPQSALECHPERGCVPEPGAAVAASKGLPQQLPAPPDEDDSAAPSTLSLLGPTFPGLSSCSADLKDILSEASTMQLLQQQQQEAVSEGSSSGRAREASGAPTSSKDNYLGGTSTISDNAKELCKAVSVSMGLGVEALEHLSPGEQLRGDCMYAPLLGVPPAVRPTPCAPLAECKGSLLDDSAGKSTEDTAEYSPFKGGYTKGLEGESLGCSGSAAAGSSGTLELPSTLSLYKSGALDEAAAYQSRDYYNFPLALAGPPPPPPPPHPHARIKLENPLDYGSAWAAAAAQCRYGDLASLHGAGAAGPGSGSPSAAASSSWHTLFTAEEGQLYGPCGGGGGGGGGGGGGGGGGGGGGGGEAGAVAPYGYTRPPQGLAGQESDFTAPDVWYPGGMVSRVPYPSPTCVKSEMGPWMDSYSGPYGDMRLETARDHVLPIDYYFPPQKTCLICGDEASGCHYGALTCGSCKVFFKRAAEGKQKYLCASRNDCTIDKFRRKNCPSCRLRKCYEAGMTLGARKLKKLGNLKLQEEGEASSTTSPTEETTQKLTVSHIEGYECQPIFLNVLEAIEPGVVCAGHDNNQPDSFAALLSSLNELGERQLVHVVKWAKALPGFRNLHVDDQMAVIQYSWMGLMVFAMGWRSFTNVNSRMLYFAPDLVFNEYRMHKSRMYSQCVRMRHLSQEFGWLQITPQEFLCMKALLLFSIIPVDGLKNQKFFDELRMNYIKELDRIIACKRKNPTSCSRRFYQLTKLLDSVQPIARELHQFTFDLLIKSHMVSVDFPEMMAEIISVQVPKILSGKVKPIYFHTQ
How it was run: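 MDA-kb2 cells carrying MMTV-luciferase (AR/GR responsive), 3,000 cells/well, co-treated with 3.0 uM nilutamide final. Compounds at 15 concentrations, 16 hr at 37C without CO2. Luciferase luminescence read after 30 min with ONE-Glo.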

[3] = qHTS assay to identify small molecule antagonists of the estrogen receptor beta (ER-beta) signaling pathway - cell viability counter screen (AID 1259382); further: nearly all actives have a fitted effect of over 55% in size; further: potency means the concentration at half of the fitted maximal effect;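 on activity change, negative = cytotoxicity: HEK293T cells carrying ER-beta-UAS-bla reporter stimulated with estradiol; series mostly up to about 92 µM; on the % scale 0 is the no-effect control and ±100 the full control effect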
How it was run: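 ER-beta-UAS-bla HEK293T cells in 2% charcoal-stripped FBS medium, treated with compound plus 1 nM 17-beta-estradiol for 16 h at 37C. Viability read by CellTiter-Glo luminescence after 30 min at room temperature in the same wells.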

[4] = biological target: Estrogen receptor (Homo sapiens) (UniProt P03372); assay: qHTS assay to identify small molecule agonists of the estrogen receptor alpha (ER-alpha) signaling pathway in the presence of an antagonist (AID 1259383; calls by dose curve; further: top concentration of the series differs between compounds; on the % scale 0 is the no-effect control and ±100 the full control effect; nearly all actives have a fitted effect of over 15% in size)
Estrogen receptor (Homo sapiens), sequence (P03372 whole entry, looked up): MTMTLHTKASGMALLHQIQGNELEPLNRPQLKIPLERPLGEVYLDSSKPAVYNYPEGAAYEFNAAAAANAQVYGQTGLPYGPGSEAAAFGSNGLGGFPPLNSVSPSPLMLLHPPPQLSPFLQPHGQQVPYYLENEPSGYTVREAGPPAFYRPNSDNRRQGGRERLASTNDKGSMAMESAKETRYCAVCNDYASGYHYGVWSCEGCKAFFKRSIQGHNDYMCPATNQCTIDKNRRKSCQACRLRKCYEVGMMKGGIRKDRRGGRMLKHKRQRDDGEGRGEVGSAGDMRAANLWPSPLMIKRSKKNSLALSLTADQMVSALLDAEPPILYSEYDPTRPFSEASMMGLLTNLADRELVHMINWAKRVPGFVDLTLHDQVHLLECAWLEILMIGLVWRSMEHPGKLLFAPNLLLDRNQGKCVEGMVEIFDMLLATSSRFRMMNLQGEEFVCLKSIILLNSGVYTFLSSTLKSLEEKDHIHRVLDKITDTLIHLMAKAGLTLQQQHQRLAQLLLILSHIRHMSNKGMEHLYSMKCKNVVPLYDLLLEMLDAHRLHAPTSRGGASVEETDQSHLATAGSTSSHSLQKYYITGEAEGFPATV
How it was run: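 VM7Luc4E2 cells express endogenous full-length ER-alpha with an ERE-luciferase reporter and were hormone-deprived for 5 days. Compounds at 15 concentrations were added with 10.0nM ICI-182,780 for 22hr at 37C. Luminescence was read with ONE-Glo.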

[5] = qHTS assay to identify small molecule agonists or antagonists of the thyroid stimulating hormone receptor (TSHR) signaling pathway - wild type cell line counter screen (AID 1259384; calls by dose curve; further: potency means the concentration at half of the fitted maximal effect)
How it was run: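 Wild-type Hek293 cells, 800/well, 18 h at 37C, then compound with Ro20-1724 for 30 min RT. cAMP by HTRF (cAMP-d2/anti-cAMP cryptate), 1 h RT, fluorescence read. 15 concentrations, triplicates.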

[6] = biological target: Thyrotropin receptor (Homo sapiens) (UniProt P16473); assay: qHTS assay to identify small molecule antagonists of the thyroid stimulating hormone receptor (TSHR) signaling pathway (AID 1259385; calls by dose curve; further: nearly all actives have a fitted effect of over 20% in size; further: potency means the concentration at half of the fitted maximal effect)
Thyrotropin receptor (Homo sapiens), sequence (P16473 whole entry, looked up): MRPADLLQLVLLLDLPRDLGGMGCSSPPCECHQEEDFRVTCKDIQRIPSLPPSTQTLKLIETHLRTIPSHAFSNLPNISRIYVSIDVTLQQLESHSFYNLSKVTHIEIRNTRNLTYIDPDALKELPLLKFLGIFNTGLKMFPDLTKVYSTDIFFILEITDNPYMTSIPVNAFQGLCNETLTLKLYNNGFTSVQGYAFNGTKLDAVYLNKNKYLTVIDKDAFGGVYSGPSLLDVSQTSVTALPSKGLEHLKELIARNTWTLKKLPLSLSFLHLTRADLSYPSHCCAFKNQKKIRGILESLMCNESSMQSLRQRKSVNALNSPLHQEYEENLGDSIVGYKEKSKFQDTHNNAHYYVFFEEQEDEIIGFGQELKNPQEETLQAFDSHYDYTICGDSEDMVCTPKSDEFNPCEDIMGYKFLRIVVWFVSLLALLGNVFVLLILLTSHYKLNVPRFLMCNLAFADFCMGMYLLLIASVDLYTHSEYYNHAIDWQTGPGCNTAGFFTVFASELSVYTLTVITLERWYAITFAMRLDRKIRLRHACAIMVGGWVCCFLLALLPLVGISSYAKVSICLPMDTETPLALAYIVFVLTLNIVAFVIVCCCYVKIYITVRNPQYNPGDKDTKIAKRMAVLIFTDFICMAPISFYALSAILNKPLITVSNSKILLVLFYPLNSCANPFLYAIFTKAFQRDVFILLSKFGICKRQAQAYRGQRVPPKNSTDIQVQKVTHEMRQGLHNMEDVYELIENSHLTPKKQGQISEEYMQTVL
How it was run: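 TSHR-HEK293 cells (800/well) plated 18 h, then compounds with Ro20-1724 and TSH at 1.5 ng/mL final, 30 min at room temperature. cAMP quantified by HTRF (cAMP-d2/anti-cAMP-cryptate, 1 h); 15 concentrations in triplicate.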

[7] = qHTS assay to identify small molecule agonists of the estrogen receptor alpha (ER-alpha) signaling pathway in the presence of an antagonist - cell viability counter screen (AID 1259386);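 further: cells exposed to compounds for 22 h at 37 °C before the viability read; nearly all actives have a fitted effect of over 30% in size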; further: potency means the concentration at half of the fitted maximal effect
How it was run: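 Cell viability in VM7Luc4E2 cells (endogenous full-length ER-alpha) measured by CellTiter-Fluor fluorescence in the same wells as the luciferase screen. Cells pre-cultured 5 days in charcoal-stripped serum, then treated 22 h with compounds at 15 concentrations plus 10.0nM ICI-182,780.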

[8] = qHTS assay to identify small molecule agonists of the TGF-beta/Smad signaling pathway - cell viability counter screen (AID 1346829); further: nearly all actives have a fitted effect of over 45% in size; further: potency means the concentration at half of the fitted maximal effect
How it was run: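 Same-well cytotoxicity: CellTiter-Glo added after the 2 hr room-temperature beta-lactamase substrate step, luminescence measured 30 min later; cells had 5 hr of compound at 37 C.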

[9] = qHTS assay to identify small molecule agonists of the TGF-beta/Smad signaling pathway (AID 1346859; active means well fitted activation curve with a large enough effect in the signal ratio in the repeat runs, not every such curve was filed as active; the % refers to the signal ratio; further: series mostly up to about 77 µM; on the % scale 0 is the no-effect control and ±100 the full control effect)
How it was run: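 Beta-lactamase reporter activity downstream of Smad binding elements was measured in stably transfected HEK 293T cells; compounds were incubated for 5 hr, substrate for 2 hr at room temperature.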

[10] = biological target: Thyrotropin-releasing hormone receptor (Homo sapiens) (UniProt P34981); assay: qHTS assay to identify small molecule antagonists of the thyrotropin-releasing hormone receptor (TRHR) signaling pathway (AID 1346877; active means well fitted inhibition curve with a large enough effect in the repeat runs, not every such curve was filed as active; further: potency means the concentration at half of the fitted maximal effect)
Thyrotropin-releasing hormone receptor (Homo sapiens), sequence (P34981 whole entry, looked up): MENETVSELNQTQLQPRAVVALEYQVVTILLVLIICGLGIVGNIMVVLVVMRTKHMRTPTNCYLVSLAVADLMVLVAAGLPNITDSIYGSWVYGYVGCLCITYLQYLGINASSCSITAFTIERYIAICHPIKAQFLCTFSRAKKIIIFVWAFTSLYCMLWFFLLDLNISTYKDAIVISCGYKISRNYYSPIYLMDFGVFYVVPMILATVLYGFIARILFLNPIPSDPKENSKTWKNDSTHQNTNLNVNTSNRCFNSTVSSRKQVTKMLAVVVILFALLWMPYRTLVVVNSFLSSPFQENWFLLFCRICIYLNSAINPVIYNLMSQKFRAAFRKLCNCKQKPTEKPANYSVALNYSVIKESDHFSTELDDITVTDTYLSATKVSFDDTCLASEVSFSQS
How it was run: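 TRHR-expressing HEK293 cells loaded with calcium dye for 2 h at 37 C; compounds pre-incubated 5 min at room temperature before TRH challenge at 1 nM final. Intracellular calcium fluorescence read kinetically for 3 min; 15 concentrations in triplicate.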

[11] = Human pregnane X receptor (PXR) small molecule agonists, qHTS cell viability counter screen (AID 1346977); further: nearly all actives have a fitted effect of over 50% in size; further: potency means the concentration at half of the fitted maximal effect
How it was run: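 After a 5hr pre-incubation, PXR-Luc HepG2 cells received compounds plus positive control in DMSO and were kept 24hr at 37C. Cell viability was quantified by fluorescence from CellTiter-Fluor added for the final hour.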

[12] = Caspase-3/7 induction in HepG2 cells by small molecules, qHTS assay (AID 1346978); further: on the % scale 0 is the no-effect control and ±100 the full control effect; nearly all actives have a fitted effect of over 15% in size
How it was run: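 Wild-type HepG2 cells, 2,000/well, settled 5 hr at 37 C and 5% CO2, then compound-treated for 17 hr; caspase-3/7 activity read by luminescent Caspase-Glo 3/7 after 30 min at room temperature.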

[13] = Caspase-3/7 induction in CHO-K1 cells by small molecules, qHTS cell viability counter screen (AID 1346979); further: nearly all actives have a fitted effect of over 35% in size; further: potency means the concentration at half of the fitted maximal effect
How it was run: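 Multiplexed with Caspase-Glo 3/7 in CHO-K1 cells, this counter screen added CellTiter-Fluor after 16hr of compound exposure and recorded fluorescence 1hr later.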

[14] = Caspase-3/7 induction in CHO-K1 cells by small molecules, qHTS assay (AID 1346980); further: nearly all actives have a fitted effect of over 15% in size; further: potency means the concentration at half of the fitted maximal effect
How it was run: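 Wild-type CHO-K1 cells exposed to compounds for 17hr at 37 C, 5% CO2. Caspase-3/7 activity then measured by Caspase-Glo 3/7 luminescence after 30min at room temperature.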

[15] = biological target: Progesterone receptor (Homo sapiens) (UniProt P06401); assay: qHTS assay to identify small molecule agonists of the progesterone receptor (PR) signaling pathway (AID 1346784; calls by dose curve; further: on the % scale 0 is the no-effect control and ±100 the full control effect; nearly all actives have a fitted effect of over 30% in size)
Progesterone receptor (Homo sapiens), sequence (P06401 whole entry, looked up): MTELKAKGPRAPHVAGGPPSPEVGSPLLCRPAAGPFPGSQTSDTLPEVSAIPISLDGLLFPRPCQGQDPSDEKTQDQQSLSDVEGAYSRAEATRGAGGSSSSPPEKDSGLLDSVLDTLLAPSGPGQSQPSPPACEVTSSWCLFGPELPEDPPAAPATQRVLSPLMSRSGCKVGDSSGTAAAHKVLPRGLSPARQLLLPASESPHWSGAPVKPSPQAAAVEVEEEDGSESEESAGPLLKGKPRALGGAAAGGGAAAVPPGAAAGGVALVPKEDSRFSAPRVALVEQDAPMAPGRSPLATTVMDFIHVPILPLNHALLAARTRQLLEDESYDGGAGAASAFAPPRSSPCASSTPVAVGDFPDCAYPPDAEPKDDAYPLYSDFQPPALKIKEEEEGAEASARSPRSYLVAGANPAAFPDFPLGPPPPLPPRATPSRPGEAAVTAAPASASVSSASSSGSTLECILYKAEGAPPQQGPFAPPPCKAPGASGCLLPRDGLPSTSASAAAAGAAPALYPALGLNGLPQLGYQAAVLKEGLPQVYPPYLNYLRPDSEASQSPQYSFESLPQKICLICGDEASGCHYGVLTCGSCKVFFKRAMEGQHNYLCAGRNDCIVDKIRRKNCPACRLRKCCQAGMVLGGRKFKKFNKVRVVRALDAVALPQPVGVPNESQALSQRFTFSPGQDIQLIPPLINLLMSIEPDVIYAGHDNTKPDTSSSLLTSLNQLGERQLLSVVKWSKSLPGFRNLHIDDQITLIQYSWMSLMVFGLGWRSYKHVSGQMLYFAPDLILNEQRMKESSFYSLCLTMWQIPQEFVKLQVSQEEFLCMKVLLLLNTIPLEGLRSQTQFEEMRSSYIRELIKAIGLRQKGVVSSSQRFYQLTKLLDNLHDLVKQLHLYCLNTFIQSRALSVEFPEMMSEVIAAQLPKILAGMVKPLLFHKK
How it was run: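 Seed PR-UAS-bla HEK 293T cells (2% charcoal-stripped FBS), incubate 6 hr at 37C; add compounds in DMSO, 16 hr at 37C; add LiveBLAzer B/G substrate, 2 hr RT; read fluorescence intensity.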

[16] = qHTS assay to identify small molecule antagonists of the progesterone receptor (PR) signaling pathway - cell viability counter screen (AID 1346798); further: nearly all actives have a fitted effect of over 50% in size; further: potency means the concentration at half of the fitted maximal effect
How it was run: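 Measures cytotoxicity in parallel with the PR antagonist reporter read: HEK293T PR-UAS-bla cells get compound and R5020 for 16 hr, and remaining viable cells are quantified by CellTiter-Glo luminescence.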

[17] = qHTS assay to identify small molecule agonists of the progesterone receptor (PR) signaling pathway - cell viability counter screen (AID 1346799; calls by dose curve; further: nearly all actives have a fitted effect of over 45% in size; further: potency means the concentration at half of the fitted maximal effect)
How it was run: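 Using the same plates as the PR reporter screen, HEK293T PR-UAS-bla cells received compounds for 16 hr at 37C and were then lysed with CellTiter-Glo; luminescence was read 30 min later at room temperature.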

[18] = qHTS assay to identify small molecule antagonists of the TGF-beta/Smad signaling pathway - cell viability counter screen (AID 1346824); further: on the % scale 0 is the no-effect control and ±100 the full control effect; nearly all actives have a fitted effect of over 50% in size
How it was run: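 SBE-bla HEK 293T cells, incubated overnight, then compound plus 0.25 ng/mL TGF-beta1 (stock added) for 5 hr at 37 C. Viability was read in the same wells by CellTiter-Glo luminescence after 30 min at room temperature.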

[19] = biological target: Thyrotropin-releasing hormone receptor (Homo sapiens) (UniProt P34981); assay: qHTS assay to identify small molecule agonists of the thyrotropin-releasing hormone receptor (TRHR) signaling pathway (AID 1346891; calls by dose curve; further: series mostly up to about 58 µM; on the % scale 0 is the no-effect control and ±100 the full control effect)
How it was run: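 Overnight-plated (18 h, 37 °C, 5% CO2) TRHR-Hek293 cells; 2 h calcium dye at 37 °C; compound in DMSO; 3-min kinetic fluorescence read.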

[20] = biological target: Progesterone receptor (Homo sapiens) (UniProt P06401); assay: qHTS assay to identify small molecule antagonists of the progesterone receptor (PR) signaling pathway (AID 1346795; active means well fitted inhibition curve with a large enough effect in the signal ratio in the repeat runs, not every such curve was filed as active; the % refers to the signal ratio; further: potency means the concentration at half of the fitted maximal effect)
How it was run: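 Screening used a GripTite HEK293T line with PR-responsive UAS-beta-lactamase. Cells were challenged with compound in the presence of 1 nM R5020 final for 16 hr at 37C; B/G FRET substrate, 2 hr room temperature, fluorescence.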

Cc1ccc(S(=O)(=O)C(I)I)cc1
active: Potency [1] 21.7 µM | Potency [3] 30.6 µM | Potency [5] 9.69 µM | Potency [6] 68.6 µM | Potency [7] 68.6 µM | Potency [8] 49 µM | Potency [10] 10.7 µM | Potency [11] 27.3 µM | Potency [13] 15.4 µM | Potency [14] 12.2 µM
inactive: Potency [2] | Potency [4] | outcome [9] | Potency [12]

O=C1CCC(=O)N1
inactive: Potency [1] | Potency [2] | Potency [3] | Potency [4] | Potency [5] | Potency [6] | outcome [15] | Potency [16] | Potency [17] | Potency [18] | Potency [8] | outcome [9] | Potency [10] | Potency [19] | Potency [11] | Potency [12] | Potency [13] | Potency [14]

CN[C@H]1CC[C@@H](c2ccc(Cl)c(Cl)c2)c2ccc(S(N)(=O)=O)cc21
active: Potency [1] 19.3 µM | Potency [3] 21.7 µM | Potency [16] 48.6 µM | Potency [17] 48.6 µM | Potency [11] 61.1 µM
inactive: Potency [2] | Potency [4] | Potency [5] | Potency [7] | Potency [18] | outcome [9] | Potency [19]

C=CC(=O)OCC(Br)CBr (centres undefined)
inactive: Potency [1] | Potency [2] | Potency [3] | Potency [4] | Potency [5] | Potency [6] | Potency [7] | outcome [15] | Potency [16] | Potency [17] | Potency [18] | Potency [8] | outcome [9] | Potency [11] | Potency [12] | Potency [14]

N#Cc1ccc(C/C(=N/NC(=O)Nc2ccc(OC(F)(F)F)cc2)c2cccc(C(F)(F)F)c2)cc1
inactive: Potency [1] | Potency [2] | Potency [3] | Potency [4] | Potency [5] | Potency [6] | Potency [7] | outcome [15] | Potency [17] | Potency [18] | Potency [8] | outcome [9] | Potency [10] | Potency [19] | Potency [11] | Potency [12] | Potency [14]
active: Potency [20] 27.3 µM

C=CC(=O)OCCOC1C2CCC1C1CC=CC12 (centres undefined)
inactive: activity change, negative = cytotoxicity [1] -0.168% [at 19 µM] | activation [2] 0.68% [at 19 µM] | activity change, negative = cytotoxicity [3] 2.85% [at 19 µM] | activation [4] 0.428% [at 19 µM] | cAMP activity change [5] -2.01% [at 18.9 µM, hits give high values] | activity change, negative = inhibition [6] 6.1% [at 19 µM] | activity change, negative = cytotoxicity [16] 13.6% [at 18.9 µM] | activity change, negative = cytotoxicity [17] 1.19% [at 19 µM] | viability change, negative = cytotoxic [18] -7.56% [at 15.8 µM] | activity change, negative = cytotoxicity [8] 7.46% [at 15.8 µM] | activation [9] -4.69% [at 15.8 µM] | activation [19] -0.0878% [at 11.8 µM] | activity change, negative = cytotoxicity [11] 5.4% [at 19 µM] | caspase activation [12] 2.88% [at 19 µM] | activity change, negative = cytotoxicity [13] 4.17% [at 19 µM] | caspase-3/7 activation [14] 0.29% [at 19 µM]

Source: PubChem BioAssay (Tox21)
